Most compounds without a hit are left out; they make up all but 3.6% or so of the library.
MITF act = increases MITF-driven TRPM1 promoter luciferase signal | activation, % at 12.5 µM | hit rate 0.75% among 300,000 | SK-MEL-5 TRPM1-promoter luciferase, 24 h; % of positive control, neutral wells = 0;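 active means mean activation of at least 80% with every replicate also reaching 80%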;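 further: 0% = neutral control wells and 100% = parthenolide positive control wells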
A3A deaminase = inhibitors of human APOBEC3A DNA deaminase; P31941; recombinant A3A, FAM/TAMRA ssDNA deamination fluorescence; inhibition, % at 20 µM; hit rate 0.41% among 330,000; AID 493011;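 active means at least 40% inhibition at 20 µM here, with at most 30% in a related deaminase screen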;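 further: plate controls were A3A with DMSO for no effect and wells lacking A3A enzyme for full effect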
Wnt bcat act = Wnt/beta-catenin pathway activation; AID 743398; hit rate 1.2% among 300,000; Wnt/beta-catenin reporter cell assay, activator, plate reader; activation, % at 9.35 µM; in the data active means activation above about 30%, passing the limit was not always enough;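 further: 0% = neutral control wells and 100% = positive control wells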
esBAF inh = SWI/SNF esBAF complex inhibition. mouse ES cells, Bmi1-luciferase knock-in reporter, 24 h; 100% = twice the neutral-well signal. AID 602393. hit rate 2% among 350,000. reporter increase, % at 12.5 µM; in the data active means activation above about 40%;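 further: 0% = median of the plate's neutral control wells and 100% = double that signal; a rise in the Bmi1 reporter signal indicates esBAF inhibition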
PHOSPHO1 block = inhibitors of human PHOSPHO1 phosphatase | Q8TCT1 | recombinant PHOSPHO1, absorbance phosphatase assay | inhibition, % at 13.3 µM | hit rate 1.1% among 290,000 | AID 1565; in the data active means inhibition above about 60%
APOBEC3G inh = APOBEC3G (human) deaminase inhibition; recombinant A3G, ssDNA deamination FAM/TAMRA fluorescence; inhibition, % at 20 µM; hit rate 0.28% among 330,000; AID 493012;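 active means inhibition of at least 40% at 20 µM, with no more than 30% in the related APOBEC3A deaminase screen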;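 further: plate controls were DMSO wells with A3G for no effect and wells lacking A3G enzyme for full effect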
Target sequence (Q9HC16 whole entry, looked up): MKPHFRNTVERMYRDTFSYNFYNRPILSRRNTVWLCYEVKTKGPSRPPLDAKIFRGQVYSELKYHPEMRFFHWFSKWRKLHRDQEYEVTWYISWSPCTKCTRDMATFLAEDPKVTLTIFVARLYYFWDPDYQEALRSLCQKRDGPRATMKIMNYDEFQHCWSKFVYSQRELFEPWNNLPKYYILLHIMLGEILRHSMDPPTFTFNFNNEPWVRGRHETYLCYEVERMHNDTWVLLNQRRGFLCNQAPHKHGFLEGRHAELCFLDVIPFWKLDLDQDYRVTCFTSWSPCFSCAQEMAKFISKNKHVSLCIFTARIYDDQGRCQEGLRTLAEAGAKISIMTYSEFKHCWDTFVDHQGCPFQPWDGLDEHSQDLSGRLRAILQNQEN
A3A conf = APOBEC3A (human) deaminase inhibition, confirmed; shares compounds with A3A deaminase; recombinant A3A, ssDNA deaminase UDG fluorescence assay; inhibition, % at 20 µM; hit rate 63% among 1,400;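 active means inhibition reaching a set limit, 80% of the first screen's cutoff, at 20 µM in any replicate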;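 further: plate controls were DMSO wells with A3A for no effect and wells lacking A3A enzyme for full effect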
UDG A3A counter = inhibits UDG, flagging false APOBEC3A inhibitors. UDG counterscreen, FAM/TAMRA uracil oligo fluorescence. shares compounds with A3A deaminase. AID 504714. inhibition, % at 20 µM. 1,000 tested, under 10 active; call rule not given here
Active calls of the source: *; · = no result shown.

SMILES	MITF act	A3A deaminase	Wnt bcat act	esBAF inh	PHOSPHO1 block	APOBEC3G inh	A3A conf	UDG A3A counter
CCCCc1c(CCC)c(=N)c2ccccc2n1C	·	42*	1	-52	-78	25	83*	4
C[n+]1cnc(-c2ccccc2)cc1-c1ccccc1	6	45*	-3	·	-15	29	62*	0
CO[C@@H]1CN(C)C(=O)c2ccc(NC(=O)c3ccc(Oc4ccccc4)cc3)cc2OC[C@@H](C)N(C(C)=O)C[C@H]1C	·	·	·	11	·	·	·	·
COc1ccc(NC(=O)Nc2ccc3c(c2)C(=O)N([C@@H](C)CO)C[C@H](C)[C@@H](CN(C)Cc2ccc(Cl)c(Cl)c2)OCCCC[C@H](C)O3)cc1	·	·	·	-5	·	·	·	·
C[N+]1(C)CCC(=C2c3ccccc3CC(=O)c3sccc32)CC1	·	52*	20	-3	-109	28	53*	·
CCC(CC)c1nnc(NC(=O)C23CC4CC(CC(NC(C)=O)(C4)C2)C3)s1	-14	-7	-1	9	43	-9	·	·
COC(=O)c1cc(NC(=O)Cc2cccs2)cc(C(=O)OC)c1	·	64*	0	-1	30	18	48*	·
COc1ccccc1/C=C\C=N\n1c(C2CCCCC2)n[nH]c1=S	·	-1	·	-3	18	-3	·	·
CCc1cc(=O)oc2cc(C)c(CN3CCCC3)c(O)c12	2	41*	-3	-3	4	17	54*	·
CCC[n+]1c(C)sc2c(OC)ccc(OC)c21	-1	44*	1	-1	-7	19	20*	-1
O=C(Nc1nc2ccccc2s1)C1CCN(S(=O)(=O)c2cc([N+](=O)[O-])ccc2Cl)CC1	-50	80*	1	6	39	22	40*	·
COc1ccc(NC(=O)Nc2ccc3c(c2)C(=O)N([C@@H](C)CO)C[C@H](C)[C@@H](CN(C)S(=O)(=O)c2ccccc2)O3)cc1	·	·	·	4	·	·	·	·
C[C@H](NC(=O)[C@H]1[C@H](CO)[C@H]2Cn3c(ccc(-c4cccnc4)c3=O)[C@H]2N1C)c1ccccc1	·	·	·	-1	·	·	·	·
CCN(CC)CC(=O)NC1CC(C)(C)Cc2c1cnn2-c1ccc(F)cc1 (stereo not drawn)	-5	-1	9	0	30	-4	·	·
Cc1nn(C(C)C(=O)Nc2ccc(Cl)cn2)c(C)c1[N+](=O)[O-] (stereo not drawn)	10	52*	·	-2	46	-1	9	0
C/C=C/c1cnc2c(c1)C(=O)N([C@H](C)CO)C[C@H](C)[C@@H](CN(C)C(=O)Nc1ccc(F)cc1)O2	·	·	·	-1	·	·	·	·
COc1ccc(Cl)cc1NC(=O)c1cccc(-n2cnnn2)c1	23	48*	-3	·	·	-14	8	3
CC(C)=CCCC1=CCC2C(=O)NNC(=O)C2C1 (stereo not drawn)	1	58*	1	-3	-7	-7	-1	2
CCOc1cc(N2CCOCC2)c(OCC)cc1NS(=O)(=O)c1cc(NC(C)=O)ccc1OC	1	46*	-2	-11	19	6	20*	-3
O=C1/C(=C/c2ccco2)SC(=S)N1CC1CCCO1 (stereo not drawn)	·	56*	1	17	4	19	26*	3
Cn1c(CCC(=O)Nc2cc(S(C)(=O)=O)ccc2Cl)nc2cc(S(=O)(=O)N3CCOCC3)ccc21	-8	74*	1	·	·	26	76*	3
Cn1c(SCC(=O)NCc2ccccc2)nnc1-c1ccc(NC(=O)CCc2ccccc2)cc1	-14	58*	-3	-8	-20	14	51*	-1
CC(=O)C1=C(O)C(=O)N(c2ccccn2)C1c1ccc(C)cc1 (stereo not drawn)	4	0	8	-5	·	-3	·	·
CO[C@H]1CN(C)C(=O)c2ccc(NC(=O)NC(C)C)cc2OC[C@@H](C)N(Cc2ccccc2)C[C@H]1C	·	·	·	0	·	·	·	·
C[C@H](CO)N1C[C@H](C)[C@@H](CN(C)Cc2ccc(C(F)(F)F)cc2)Oc2ccc(NC(=O)Nc3cccc4ccccc34)cc2C1=O	·	·	·	1	·	·	·	·
C[n+]1ccc(/C=C/c2cccs2)cc1	-8	52*	1	-9	74*	21	54*	·
CC12CC(O)C3c4ccc(O)cc4CCC3C1CC/C2=N\O (stereo not drawn)	-4	51*	-3	3	36	-13	1	2

Bioassay records deposited in PubChem BioAssay by several laboratories.
